The values that follow come from the supplement of paper PMC4022240.

T1: HaloTag-ATRX ADD domain (163-292)
T1 chain: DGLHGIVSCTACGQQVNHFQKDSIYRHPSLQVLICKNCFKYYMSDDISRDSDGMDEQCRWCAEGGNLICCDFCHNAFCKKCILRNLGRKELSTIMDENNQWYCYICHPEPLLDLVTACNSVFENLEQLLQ

B1: Unmod H2A variant Y L T A E I L E L A G N A (peptide)
chain: YLTAEILELAGNA
B2: Unmod H2A variant L A A V L E Y L T A E I L (peptide)
chain: LAAVLEYLTAEIL
B3: Unmod H2A variant L N K L L G G V T I A Q G (peptide)
chain: LNKLLGGVTIAQG
B4: Unmod H2A variant I L E L A G N A S R D N K (peptide)
chain: ILELAGNASRDNK
B5: Unmod H2A variant L N K L L G K V T I A Q G (peptide)
chain: LNKLLGKVTIAQG

± gives the standard deviation.

The first experiment has as its target T1, HaloTag-ATRX ADD domain (163-292). Description: peptide microarray binding signal (635 nm), min-max normalized on array (fraction of array maximum); higher = stronger binding. To be noted: peptide region: Unmod H2A variant; binder concentration: 50 nM. In outline:
(§1)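 Binding signal is the mean intensity of triplicate spots, min-max scaled within each library. Histone 13-mer peptide–cellulose conjugates were spotted in triplicate on nitrocellulose with a Cy3 tracer and blocked overnight at 4°C. Probing lasted 1 h at 4°C, either with biotin-labelled HaloTag reader fusions (10 nM to 1 μM) and streptavidin-Alexa Fluor 647 or with rabbit histone antibodies (1:10,000 to 1:2,000) and anti-rabbit Alexa 647. An Axon GenePix 4000B read signal at 635 nm and misprints at 532 nm.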
On to B1, for which the “peptide microarray binding signal” value amounted to 0.0171 ± 0.0047.
As for B2, the “peptide microarray binding signal” value amounted to 0.0089 ± 0.00038.
Turning to B3, the “peptide microarray binding signal” value was determined as 0.027 ± 0.0084.
For B4, the “peptide microarray binding signal” value turned out to be 0.0191 ± 0.0013.
With B5, the “peptide microarray binding signal” value stood at 0.0216 ± 0.0016.

The experiment is the same for the next values; noted with them: peptide region: Unmod H2A variant; binder concentration: 500 nM.
B1: the “peptide microarray binding signal” value stood at 0.00443 ± 0.0022.
Still for that read-out and setting: the result for B2 reads 0.00462 ± 0.00017; that for B3, 0.0141 ± 0.0028; that for B4, 0.04029 ± 0.00036.
For the molecule B5, the “peptide microarray binding signal” value was 0.028 ± 0.0031.

A further experiment has as its target HaloTag-ING2 PHD (mouse Ing2 200-280). The experiment is described as above. To be noted: peptide region: Unmod H2A variant; binder concentration: 10 nM. In outline: as §1
As to B1, the “peptide microarray binding signal” value was determined as 0.00203 ± 0.00013.
Turning to B2, the “peptide microarray binding signal” value came to 0.00215 ± 4.5e-05.
Turning to B3, the “peptide microarray binding signal” value was found to be 0.00615 ± 0.00035.
Take B4: the “peptide microarray binding signal” value came out at 0.00734 ± 0.00031.
As for B5, the “peptide microarray binding signal” value worked out at 0.006087 ± 5.8e-05.

Staying with this experiment, now noted: peptide region: Unmod H2A variant; binder concentration: 100 nM.
As for B1, the “peptide microarray binding signal” value is 0.00149 ± 4.1e-05.
Regarding B2, the “peptide microarray binding signal” value worked out at 0.00184 ± 0.00015.
In the case of B3, the “peptide microarray binding signal” value was 0.0259 ± 0.0025.
On to B4, for which the “peptide microarray binding signal” value came out at 0.0487 ± 0.0018.
As to B5, the “peptide microarray binding signal” value came to 0.032 ± 0.015.

A further experiment addresses anti-H3K4me3 antibody ab8580. The experiment is described as above. Conditions: peptide region: Unmod H2A variant; binder concentration: 1:2,000 dilution. Put shortly: as §1
B1: the “peptide microarray binding signal” value was 0.000717 ± 0.00017.
For the molecule B2, the “peptide microarray binding signal” value was 0.00238 ± 0.0001.
On to B3, for which the “peptide microarray binding signal” value came out at 0.00748 ± 0.0012.
Regarding B4, the “peptide microarray binding signal” value amounted to 0.0164 ± 0.0026.
Regarding B5, the “peptide microarray binding signal” value came out at 0.00715 ± 0.00038.

The experiment is the same for the next values; noted with them: peptide region: Unmod H2A variant; binder concentration: 1:10,000 dilution.
For B1, the “peptide microarray binding signal” value stood at 0.00126.
As to B2, the “peptide microarray binding signal” value stood at 0.000913 ± 1.6e-05.
On the same count and under the same terms, the result for B3 reads 0.00177 ± 0.0002.
Same read-out and setting: in the case of B4 it was 0.00354 ± 0.00017.
B5: the “peptide microarray binding signal” value was 0.00171 ± 3.3e-05.

A further experiment has as its target anti-H3K9me3 antibody ab8898. Described as above. Conditions: peptide region: Unmod H2A variant; binder concentration: 1:2,000 dilution. In outline:
as §1
Turning to B1, the “peptide microarray binding signal” value came out at 0.000664 ± 3.6e-05.
For the molecule B2, the “peptide microarray binding signal” value amounted to 0.0003775 ± 3.7e-06.
B3: the “peptide microarray binding signal” value is 0.0011 ± 4.3e-05.
B4: the “peptide microarray binding signal” value turned out to be 0.00523 ± 0.00098.
Turning to B5, the “peptide microarray binding signal” value came out at 0.00115 ± 4.6e-05.

The experiment is the same for the next values; noted with them: peptide region: Unmod H2A variant; binder concentration: 1:10,000 dilution.
Regarding B1, the “peptide microarray binding signal” value worked out at 0.00196 ± 0.00018.
For B2, the “peptide microarray binding signal” value was 0.00075 ± 7.9e-06.
B3: the “peptide microarray binding signal” value was found to be 0.00138 ± 3.6e-05.
On the same count and under the same terms, the result for B4 reads 0.00536 ± 0.0001; that for B5, 0.001614 ± 1.6e-05.
